The structures appear in SMILES notation.

The first test deals with T1, Aspartate--tRNA(Asp/Asn) ligase (Mycobacterium tuberculosis (strain ATCC 25618 / H37Rv)) (UniProt P9WFW3).
T1 sequence (whole entry): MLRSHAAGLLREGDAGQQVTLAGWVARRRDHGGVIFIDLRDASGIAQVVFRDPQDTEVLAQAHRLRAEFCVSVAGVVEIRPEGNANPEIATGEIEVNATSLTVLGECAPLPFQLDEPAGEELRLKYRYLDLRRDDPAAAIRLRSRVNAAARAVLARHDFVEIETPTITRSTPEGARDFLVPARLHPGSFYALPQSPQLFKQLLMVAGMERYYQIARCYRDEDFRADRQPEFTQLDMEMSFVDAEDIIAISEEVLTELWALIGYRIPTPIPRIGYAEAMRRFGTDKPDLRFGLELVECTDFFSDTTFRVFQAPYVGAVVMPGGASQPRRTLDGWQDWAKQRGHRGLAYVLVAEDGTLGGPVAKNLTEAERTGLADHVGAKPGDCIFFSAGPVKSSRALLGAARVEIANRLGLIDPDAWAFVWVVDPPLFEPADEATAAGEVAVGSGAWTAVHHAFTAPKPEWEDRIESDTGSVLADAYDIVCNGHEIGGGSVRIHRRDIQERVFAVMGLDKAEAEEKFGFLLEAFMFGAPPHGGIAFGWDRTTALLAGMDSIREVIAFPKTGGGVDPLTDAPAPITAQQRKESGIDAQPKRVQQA
The experiment in a line: Assay for Asp RNA synthetase-1 from Mycobacterium tuberculosis. Format: functional. On the set-up: scale not given: direction of the effect not stated beside the values. The note with it: 30 µM.
Consider `Cc1cc(C)n(CC2CN(CC(=O)Nc3c(C)n[nH]c3C)CCO2)n1` (stereo not given), for which the Percent Effect was -0.486%.

For the compound `CC(NC(=O)N1CCC(OCc2ccccc2)CC1)c1nncn1C` (stereo not given), the Percent Effect was -3.22%.

`CC(C)CN1CCC(c2nc3c([nH]2)CC(C)(C)CNC3=O)C1` (stereo not given): the Percent Effect turned out to be 1.44%.

Regarding `CCc1nccn1C1CCCN(C(=O)c2cnn3ccc(C)nc23)C1` (stereo not given), the Percent Effect was determined as 0.632%.

`O=C(c1cnco1)N1CCCC(Cc2cccc3ncccc23)C1` (stereo not given): the Percent Effect amounted to 3.23%.

With `CC(C)C(NC(=O)Cn1ccc(=O)n(C)c1=O)c1ccc(F)cc1` (stereo not given), the Percent Effect was 4.7%.

Consider `CCC(C)(NCC(=O)N(c1ccccc1)C(C)C)c1nc(C)cs1` (stereo not given), for which the Percent Effect came to 1.2%.

On to `Cn1nc2c(cc1=O)CN(Cc1nc(-c3cccs3)no1)CC2`, for which the Percent Effect came to 1.81%.

In the case of `CCc1nc(C)c(C(=O)NCCNc2cnccn2)s1`, the Percent Effect amounted to 4.33%.

Take `CCn1cnnc1C1CCN(C(=O)c2cc3c(s2)CCC3)CC1`: the Percent Effect is -5.31%.

With `Cc1ccoc1-c1nnc(CN2CCn3c(nnc3C3CC3)C2)o1`, the Percent Effect is -2.98%.

For `OC(COCc1ccccc1Cl)CN1CC(n2cccn2)C1` (stereo not given), the Percent Effect came out at 0.411%.

For the compound `O=C(NCc1ccccc1)c1nnc2ccc(N3CCOCC3)cc2n1`, the Percent Effect was -1.02%.

Regarding `CNC(=O)CC1CCN(Cc2nc(-c3ccc(SC)cc3)oc2C)CC1`, the Percent Effect was -1.17%.

As for `O=C(Cn1cnc(NC(=O)CC2CCCC2)n1)NCc1ccccc1`, the Percent Effect is -1.37%.

For the compound `CN(Cc1nnc(C2CC2)n1C)C1CCN(CCc2cccs2)C1` (stereo not given), the Percent Effect came out at 1.39%.

As to `O=C(O)C1CCCCN1C(=O)c1cccc(C(F)(F)F)c1` (stereo not given), the Percent Effect is -1.94%.

For the compound `CCc1n[nH]c(C2CN(C(=O)CCc3cccs3)CCO2)n1` (stereo not given), the Percent Effect is -2.02%.

Consider `Cc1nc(CNC(=O)NCC(O)c2cccc(Cl)c2)cs1` (stereo not given), for which the Percent Effect was 1.01%.

Consider `COc1ccc(C2C3=C(COC3=O)Nc3[nH]nc(C)c32)cc1OC` (stereo not given), for which the Percent Effect was -2.61%.

As to `Cc1cnn(CCNCc2ccccc2Oc2cccnc2)c1`, the Percent Effect was determined as 10.1%.

Regarding `Cc1nc(C)n(CC2CCCN(c3ncnc4c3CCC4)C2)n1` (stereo not given), the Percent Effect was found to be 2.14%.

As for `Cn1ccnc1CN1CCC2(CC1)CC(NC(=O)c1ccccn1)CO2` (stereo not given), the Percent Effect was found to be 2.38%.

`O=C(O)c1cc(NS(=O)(=O)c2cccc(Cl)c2F)ccc1Cl`: the Percent Effect came out at 0.425%.

In the case of `Cc1nnc2n1CCN(Cc1csc(-c3ccc(F)cc3)n1)C2`, the Percent Effect was 2.74%.

As to `c1cnc(N2CCOCC3(CCCN(CC4CC4)C3)C2)cn1` (stereo not given), the Percent Effect is 0.0873%.

Regarding `Cc1ncsc1C(=O)NCCn1nc(C2CCNC2)c2cccnc21` (stereo not given), the Percent Effect is -3.63%.

`O=C(c1ccnnc1)N1CCC2(CC1)CC(N1CCOCC1)C2`: the Percent Effect was 2.89%.

As for `O=C(NCCCn1cncn1)NCC(c1ccco1)N1CCCCC1` (stereo not given), the Percent Effect stood at 7.12%.

For the compound `NC(=O)C1CCCN(C(=O)c2cnc3c(cnn3C3CCCC3)c2)C1` (stereo not given), the Percent Effect was -6.91%.

Take `Cc1ccccc1-c1noc(CN2CCn3c(nnc3C3CC3)C2)n1`: the Percent Effect was -0.7%.

In the case of `N#Cc1ccccc1OCCN1CCCCC1Cn1cncn1` (stereo not given), the Percent Effect was 3.26%.

Consider `CN1CCCC2(CCN(C(=O)CCn3cncn3)C2)C1=O` (stereo not given), for which the Percent Effect is -4.51%.

As to `CC(C(=O)NCCOc1ccc2c(c1)OCO2)n1cncn1` (stereo not given), the Percent Effect is -7.68%.

As to `Cc1nn(CC(=O)N2CCCCC2Cn2cccn2)c(C)c1Cl` (stereo not given), the Percent Effect is -0.127%.

For the compound `CCN1CC(C(=O)NC(C)(C)CNC(=O)OC(C)(C)C)CC1=O` (stereo not given), the Percent Effect came out at 4.36%.

In the case of `CN1CC(=O)N(c2ccccc2)CC12CCN(Cc1cccnc1)C2` (stereo not given), the Percent Effect was -5.22%.

For `CCN(CC)S(=O)(=O)N1CCCC(c2ccc(C(=O)O)cc2)C1` (stereo not given), the Percent Effect was -0.279%.

Turning to `CC(O)CNC(=O)NCc1ccc(N2CCNC(=O)C2)cc1` (stereo not given), the Percent Effect was 2.09%.

Take `CNc1cccc(C2CCCN(C(=O)c3ccncc3)C2)n1` (stereo not given): the Percent Effect is -6.06%.

Another test addresses Shiga toxin 2 (Escherichia coli O157:H7) (UniProt P09385+P09386). Put plainly: E. coli 0.157:H7 Shiga Toxin SOP - stx2 screening assay. Format: functional. Also on record: scale not given: direction of the effect not stated beside the values. The note with it: 30 µM.
On to `Cc1cc(C)n(CC2CN(CC(=O)Nc3c(C)n[nH]c3C)CCO2)n1` (stereo not given), for which the Percent Effect stood at 6.68%.

Turning to `CC(NC(=O)N1CCC(OCc2ccccc2)CC1)c1nncn1C` (stereo not given), the Percent Effect was 3.46%.

In the case of `CC(C)CN1CCC(c2nc3c([nH]2)CC(C)(C)CNC3=O)C1` (stereo not given), the Percent Effect was -12.2%.

Consider `CCc1nccn1C1CCCN(C(=O)c2cnn3ccc(C)nc23)C1` (stereo not given), for which the Percent Effect stood at 11.2%.

Turning to `O=C(c1cnco1)N1CCCC(Cc2cccc3ncccc23)C1` (stereo not given), the Percent Effect was -27.4%.

With `CC(C)C(NC(=O)Cn1ccc(=O)n(C)c1=O)c1ccc(F)cc1` (stereo not given), the Percent Effect is -13.7%.

`CCC(C)(NCC(=O)N(c1ccccc1)C(C)C)c1nc(C)cs1` (stereo not given): the Percent Effect is -25.8%.

Turning to `Cn1nc2c(cc1=O)CN(Cc1nc(-c3cccs3)no1)CC2`, the Percent Effect came to 3.81%.

`CCc1nc(C)c(C(=O)NCCNc2cnccn2)s1`: the Percent Effect came to 8.72%.

Take `CCn1cnnc1C1CCN(C(=O)c2cc3c(s2)CCC3)CC1`: the Percent Effect is -11.1%.

Regarding `Cc1ccoc1-c1nnc(CN2CCn3c(nnc3C3CC3)C2)o1`, the Percent Effect was -36.6%.

For the compound `OC(COCc1ccccc1Cl)CN1CC(n2cccn2)C1` (stereo not given), the Percent Effect came out at 29.1%.

With `O=C(NCc1ccccc1)c1nnc2ccc(N3CCOCC3)cc2n1`, the Percent Effect is -21.5%.

Turning to `CNC(=O)CC1CCN(Cc2nc(-c3ccc(SC)cc3)oc2C)CC1`, the Percent Effect was -3.87%.

With `O=C(Cn1cnc(NC(=O)CC2CCCC2)n1)NCc1ccccc1`, the Percent Effect amounted to 12.3%.

Take `CN(Cc1nnc(C2CC2)n1C)C1CCN(CCc2cccs2)C1` (stereo not given): the Percent Effect was -43.7%.

On to `O=C(O)C1CCCCN1C(=O)c1cccc(C(F)(F)F)c1` (stereo not given), for which the Percent Effect stood at 33.5%.

Turning to `CCc1n[nH]c(C2CN(C(=O)CCc3cccs3)CCO2)n1` (stereo not given), the Percent Effect is -49.5%.

In the case of `Cc1nc(CNC(=O)NCC(O)c2cccc(Cl)c2)cs1` (stereo not given), the Percent Effect is -16.9%.

Take `COc1ccc(C2C3=C(COC3=O)Nc3[nH]nc(C)c32)cc1OC` (stereo not given): the Percent Effect is -21.4%.

In the case of `Cc1cnn(CCNCc2ccccc2Oc2cccnc2)c1`, the Percent Effect is -15.5%.

As to `Cc1nc(C)n(CC2CCCN(c3ncnc4c3CCC4)C2)n1` (stereo not given), the Percent Effect came to 15.3%.

`Cn1ccnc1CN1CCC2(CC1)CC(NC(=O)c1ccccn1)CO2` (stereo not given): the Percent Effect was -19.4%.

For `O=C(O)c1cc(NS(=O)(=O)c2cccc(Cl)c2F)ccc1Cl`, the Percent Effect was found to be 20.1%.

For `Cc1nnc2n1CCN(Cc1csc(-c3ccc(F)cc3)n1)C2`, the Percent Effect came out at 3.01%.

As for `c1cnc(N2CCOCC3(CCCN(CC4CC4)C3)C2)cn1` (stereo not given), the Percent Effect is -8.06%.

For `Cc1ncsc1C(=O)NCCn1nc(C2CCNC2)c2cccnc21` (stereo not given), the Percent Effect is -7%.

Regarding `O=C(c1ccnnc1)N1CCC2(CC1)CC(N1CCOCC1)C2`, the Percent Effect is -0.921%.

`O=C(NCCCn1cncn1)NCC(c1ccco1)N1CCCCC1` (stereo not given): the Percent Effect was determined as 18.2%.

Regarding `NC(=O)C1CCCN(C(=O)c2cnc3c(cnn3C3CCCC3)c2)C1` (stereo not given), the Percent Effect was -20.7%.

For the compound `Cc1ccccc1-c1noc(CN2CCn3c(nnc3C3CC3)C2)n1`, the Percent Effect is -48.8%.

With `N#Cc1ccccc1OCCN1CCCCC1Cn1cncn1` (stereo not given), the Percent Effect amounted to 5.17%.

As for `CN1CCCC2(CCN(C(=O)CCn3cncn3)C2)C1=O` (stereo not given), the Percent Effect amounted to 27.3%.

In the case of `CC(C(=O)NCCOc1ccc2c(c1)OCO2)n1cncn1` (stereo not given), the Percent Effect was -4.93%.

For `Cc1nn(CC(=O)N2CCCCC2Cn2cccn2)c(C)c1Cl` (stereo not given), the Percent Effect was -13.2%.

Consider `CCN1CC(C(=O)NC(C)(C)CNC(=O)OC(C)(C)C)CC1=O` (stereo not given), for which the Percent Effect came to 15.4%.

On to `CN1CC(=O)N(c2ccccc2)CC12CCN(Cc1cccnc1)C2` (stereo not given), for which the Percent Effect is -7.54%.

Regarding `CCN(CC)S(=O)(=O)N1CCCC(c2ccc(C(=O)O)cc2)C1` (stereo not given), the Percent Effect is -2.52%.

As to `CC(O)CNC(=O)NCc1ccc(N2CCNC(=O)C2)cc1` (stereo not given), the Percent Effect is -86.8%.

As to `CNc1cccc(C2CCCN(C(=O)c3ccncc3)C2)n1` (stereo not given), the Percent Effect amounted to 17.8%.

The values are drawn from ChEMBL document CHEMBL3988442, “University of Dundee, Small-Polar-MMV Screening Library” (2021).
